Experimental data as given in PubChem BioAssay.
Results filed as inconclusive are left out. Activity calls are given as the source filed them.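 Rule for the calls, unless noted: active = inhibition above 50%, about 3 SD of the validation set; inactive = the rest.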

Key:
[1] = rapamycin-like changes in RPL19A-GFP expression – cell-based, S. cerevisiae, multiplex flow cytometry, primary screen (AID 1862; in the data active = percent of DMSO control GFP below about 86%;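 note: lower values mimic rapamycin by blocking the RPL19A rise seen in DMSO cells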); details: S. cerevisiae RPL19A-GFP strain, flow cytometry fluorescence, 3 h; at 10 µM; stronger effect = lower value
[2] = TOR pathway GLN3 branch reporter MEP2-GFP changes – S. cerevisiae, multiplex flow cytometry, primary screen (AID 1867;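 active = GFP response, as percent of the DMSO control, above the screen-wide mean plus 3 SD, about 139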;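 note: median GFP channel fluorescence of barcode-gated MEP2-GFP cells measured by flow cytometry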); details: S. cerevisiae MEP2-GFP strain, 3 h, at 10 µM, stronger effect = higher value, 100% means same as DMSO wells
[3] = TOR pathway RTG branch CIT2 reporter changes – S. cerevisiae, GFP fusion, multiplex flow cytometry, primary screen (AID 1870;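 active = percent response above a set limit, the screen-wide mean plus 3 SD, cut at about 130% in these data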;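 note: barcoded CIT2-GFP strain pooled with four other GFP strains with rapamycin as positive control; median GFP fluorescence per well over plate mean of DMSO wells so 100% = DMSO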); details: S. cerevisiae CIT2-GFP expression, 3 h, at 10 µM, stronger effect = higher value
[4] = TOR pathway LAP4-GFP level changes – S. cerevisiae, multiplex flow cytometry, primary screen (AID 1873;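 active = GFP signal, as percent of the solvent control, above the screen mean plus 3 SD, about 149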); details: S. cerevisiae LAP4-GFP expression, 3 h, at 10 µM, stronger effect = higher value
[5] = yeast AGP1-GFP level changes, GLN3 branch – cell-based, multiplex flow cytometry, S. cerevisiae, primary screen (AID 1887;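 active = GFP signal above the screen-wide mean plus 3 SD, that is over about 124.5% of the solvent control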;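 note: AGP1-GFP fusion strain of S. cerevisiae within a five-strain barcoded multiplex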); details: 3 h, at 10 µM, stronger effect = higher value
[6] = reduced mouse 2C T cell binding to pMHC/ICAM-1 vesicles – MLPCN validation set, flow cytometry, LFA-1/ICAM-1 modulator project, pilot screen (AID 2523;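 active = response below a set limit, under 55% cells CD8-positive and vesicle-bound, and CD8 cells' 90th-percentile brightness under 279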;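 for vesicle binding response: mean PE anti-B7-1 fluorescence of CD8+ cells relative to row control; 100% = QL9-loaded vesicles with DMSO vehicle in the same plate row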); details: 2C mouse CD8+ T cells, at 7 µM, stronger effect = lower value; double positive events: measured here: CD8+/vesicle+ event percentage
[7] = biological target: Integrin beta-1 (Homo sapiens) + Integrin alpha-4 (Homo sapiens) (UniProt P13612+P05556); assay: alpha4beta1 integrin LIBS antibody binding reduction – U937 cells, HUTS-21 mAb, flow cytometry, validation set, VLA-4 allosteric modulator project, pilot screen (AID 2674); details: HUTS-21 LIBS mAb binding, at 6.7 µM, stronger effect = higher value, binding induced by LDV ligand;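 note: antibody binding induced by the VLA-4 ligand LDV present at three times its Kd; 0% = LDV ligand with antibody and no compound and 100% = antibody without LDV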
Chain of Integrin beta-1 (Homo sapiens) + Integrin alpha-4 (Homo sapiens) (P05556 whole entry, looked up): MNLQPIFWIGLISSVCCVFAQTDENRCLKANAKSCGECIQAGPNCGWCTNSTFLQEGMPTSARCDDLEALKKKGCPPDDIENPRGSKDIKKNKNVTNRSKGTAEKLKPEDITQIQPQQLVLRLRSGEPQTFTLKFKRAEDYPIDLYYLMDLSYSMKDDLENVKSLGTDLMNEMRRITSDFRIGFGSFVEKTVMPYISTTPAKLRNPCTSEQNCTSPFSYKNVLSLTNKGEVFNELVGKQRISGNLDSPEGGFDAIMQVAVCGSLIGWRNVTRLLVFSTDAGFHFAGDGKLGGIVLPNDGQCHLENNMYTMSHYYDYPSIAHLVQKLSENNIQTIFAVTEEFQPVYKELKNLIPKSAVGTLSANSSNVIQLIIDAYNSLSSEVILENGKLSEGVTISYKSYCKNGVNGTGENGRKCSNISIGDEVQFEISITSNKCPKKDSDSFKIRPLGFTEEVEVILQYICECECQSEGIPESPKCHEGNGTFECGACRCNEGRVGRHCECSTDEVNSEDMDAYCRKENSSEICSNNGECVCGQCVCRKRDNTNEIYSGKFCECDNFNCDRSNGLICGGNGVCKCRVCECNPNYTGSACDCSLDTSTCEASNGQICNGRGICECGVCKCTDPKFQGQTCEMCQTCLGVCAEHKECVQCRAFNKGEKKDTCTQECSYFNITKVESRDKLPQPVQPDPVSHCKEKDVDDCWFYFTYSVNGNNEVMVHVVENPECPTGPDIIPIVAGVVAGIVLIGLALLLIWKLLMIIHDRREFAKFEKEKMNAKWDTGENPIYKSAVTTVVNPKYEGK
Chain of Integrin beta-1 (Homo sapiens) + Integrin alpha-4 (Homo sapiens) (P13612 whole entry, looked up): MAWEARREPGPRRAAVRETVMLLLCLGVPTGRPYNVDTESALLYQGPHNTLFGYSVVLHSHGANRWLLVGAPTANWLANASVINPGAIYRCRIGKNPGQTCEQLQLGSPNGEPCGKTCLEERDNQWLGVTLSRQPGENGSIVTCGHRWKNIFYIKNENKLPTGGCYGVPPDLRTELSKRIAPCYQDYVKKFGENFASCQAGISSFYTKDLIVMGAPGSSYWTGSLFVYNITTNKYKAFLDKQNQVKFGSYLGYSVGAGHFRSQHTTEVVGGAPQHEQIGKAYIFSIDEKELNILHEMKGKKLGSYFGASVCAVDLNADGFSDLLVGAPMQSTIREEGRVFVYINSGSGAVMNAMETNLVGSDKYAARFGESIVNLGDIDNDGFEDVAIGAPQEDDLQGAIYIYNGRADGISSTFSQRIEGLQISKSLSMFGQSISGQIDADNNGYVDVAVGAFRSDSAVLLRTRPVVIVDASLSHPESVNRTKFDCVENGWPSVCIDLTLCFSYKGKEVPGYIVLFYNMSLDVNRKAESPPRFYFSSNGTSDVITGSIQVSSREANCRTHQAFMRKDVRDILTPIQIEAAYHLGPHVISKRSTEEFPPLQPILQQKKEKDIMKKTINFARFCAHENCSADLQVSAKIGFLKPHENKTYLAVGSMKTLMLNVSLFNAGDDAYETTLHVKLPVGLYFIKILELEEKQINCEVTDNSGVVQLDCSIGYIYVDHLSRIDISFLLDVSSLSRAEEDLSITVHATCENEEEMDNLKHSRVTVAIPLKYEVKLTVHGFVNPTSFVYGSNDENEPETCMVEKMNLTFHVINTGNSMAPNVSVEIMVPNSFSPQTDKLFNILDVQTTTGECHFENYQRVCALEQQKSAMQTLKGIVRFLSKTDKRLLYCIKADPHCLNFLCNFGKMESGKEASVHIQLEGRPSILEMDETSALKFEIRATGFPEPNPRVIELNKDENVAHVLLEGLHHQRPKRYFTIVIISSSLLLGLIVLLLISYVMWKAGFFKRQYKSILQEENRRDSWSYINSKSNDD

[8] = calorie-restriction mimetic ROS inhibitors, yeast – validation compound set, pilot screen (AID 2706;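 active = superoxide response below 65% of plate, a cut near 3 SD across the whole screen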;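 note: yeast exposed to compound for one week at 30 degrees C before staining; 100% = mean of all compound wells on the same plate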); details: S. cerevisiae aging, superoxide DHE fluorescence; at 10 µM, stronger effect = lower value
[9] = biological target: Beta-adrenergic receptor kinase 1 (Homo sapiens) (UniProt P25098); assay: GRK2 binders displacing RNA aptamer, biochemical, validation, human GRK2, bead flow cytometry (AID 488806;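 active = aptamer binding inhibition above 30%, about 3 SD of noise from non-fluorescent compounds; inactive = inhibition at or below 30%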); details: bead-bound GRK2, FAM-aptamer displacement, at 10 µM, stronger effect = higher value
Chain of Beta-adrenergic receptor kinase 1 (Homo sapiens) (P25098 whole entry, looked up): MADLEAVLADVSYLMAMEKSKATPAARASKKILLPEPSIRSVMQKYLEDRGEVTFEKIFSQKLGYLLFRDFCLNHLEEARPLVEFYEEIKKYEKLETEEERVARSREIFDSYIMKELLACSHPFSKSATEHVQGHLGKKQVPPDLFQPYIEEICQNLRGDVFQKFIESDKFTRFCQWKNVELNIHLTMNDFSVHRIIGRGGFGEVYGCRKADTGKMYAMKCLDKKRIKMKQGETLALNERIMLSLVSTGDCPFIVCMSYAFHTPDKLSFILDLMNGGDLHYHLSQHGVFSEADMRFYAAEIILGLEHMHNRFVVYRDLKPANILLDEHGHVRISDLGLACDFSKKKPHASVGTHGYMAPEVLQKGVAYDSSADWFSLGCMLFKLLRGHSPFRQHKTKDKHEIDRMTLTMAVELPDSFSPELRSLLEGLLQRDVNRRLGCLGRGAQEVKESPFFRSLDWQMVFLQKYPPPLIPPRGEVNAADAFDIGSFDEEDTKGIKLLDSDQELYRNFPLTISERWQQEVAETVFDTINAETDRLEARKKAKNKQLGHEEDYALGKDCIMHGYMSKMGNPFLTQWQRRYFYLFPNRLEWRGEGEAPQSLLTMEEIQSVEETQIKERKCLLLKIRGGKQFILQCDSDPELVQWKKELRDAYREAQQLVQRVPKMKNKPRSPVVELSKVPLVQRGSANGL

[10] = biological target: AP-2 complex subunit beta (Homo sapiens) (UniProt P63010); assay: beta-arrestin/AP2 interaction blockers – biochemical, validation set, GST-AP2 beads, flow cytometry, pilot screen (AID 504541;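 active = inhibition above 54%, about 3 SD of non-fluorescent compounds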;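 note: AP2 carries R879A mutation and is captured from E. coli lysate; bead-bound FITC arrestin peptide fluorescence measuring arrestin peptide binding to AP2; 0% = DMSO wells and 100% = excess unlabeled arrestin peptide control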); details: FITC arrestin peptide, at 10 µM, stronger effect = higher value, AP2 beta2 appendage fragment, R879A mutant
Chain of AP-2 complex subunit beta (Homo sapiens) (P63010 whole entry, looked up, the tested form may be a part, one chain of several): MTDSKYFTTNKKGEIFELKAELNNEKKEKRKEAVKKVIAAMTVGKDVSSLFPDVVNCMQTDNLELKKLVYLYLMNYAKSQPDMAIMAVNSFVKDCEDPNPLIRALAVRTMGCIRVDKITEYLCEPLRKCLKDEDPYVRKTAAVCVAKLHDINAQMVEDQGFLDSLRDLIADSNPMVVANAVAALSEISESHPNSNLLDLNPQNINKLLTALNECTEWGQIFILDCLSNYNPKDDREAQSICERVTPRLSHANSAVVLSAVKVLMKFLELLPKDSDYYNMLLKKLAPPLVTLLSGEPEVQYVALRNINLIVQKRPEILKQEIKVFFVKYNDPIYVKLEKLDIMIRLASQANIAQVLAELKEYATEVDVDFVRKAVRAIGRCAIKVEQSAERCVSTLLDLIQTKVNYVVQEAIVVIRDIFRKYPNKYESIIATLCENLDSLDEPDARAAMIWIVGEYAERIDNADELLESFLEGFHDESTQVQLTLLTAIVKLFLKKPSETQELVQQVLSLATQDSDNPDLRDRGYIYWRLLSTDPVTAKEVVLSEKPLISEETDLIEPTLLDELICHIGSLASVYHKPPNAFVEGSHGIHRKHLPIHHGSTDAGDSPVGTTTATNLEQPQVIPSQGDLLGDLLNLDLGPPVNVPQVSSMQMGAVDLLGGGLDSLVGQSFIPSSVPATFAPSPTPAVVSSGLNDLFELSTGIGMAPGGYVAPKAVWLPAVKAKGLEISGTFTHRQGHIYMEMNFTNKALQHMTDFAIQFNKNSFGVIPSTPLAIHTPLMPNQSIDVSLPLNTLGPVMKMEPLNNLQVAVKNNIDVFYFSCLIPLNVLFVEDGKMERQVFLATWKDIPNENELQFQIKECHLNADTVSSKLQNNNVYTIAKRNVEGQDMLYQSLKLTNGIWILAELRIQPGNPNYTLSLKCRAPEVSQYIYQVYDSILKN

[11] = cytosolic pH regulators acting via V-ATPase – S. cerevisiae, pHLuorin, HTS validation (AID 504600; in the data active = response above about 15%;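 note: plate controls were DMSO for no effect and reference compound for full effect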); details: V-ATPase proton transport, at 10 µM, stronger effect = higher value
[12] = system: anti-desmoglein-3 scFv antibody binding to human DSG3; assay: blockers of pathogenic pemphigus antibody–desmoglein-3 binding – biochemical, validation compound set, bead-based, flow cytometry, pilot screen (AID 588368;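 active = binding below the plate cutoff, the plate median minus 3 SD, with a reading above zero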;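 note: signal is the median channel fluorescence of bead-bound GFP antibody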); details: Protein G beads, DSG3-Fc, scFv-GFP binding, at 10 µM, stronger effect = lower value
[13] = Nile Red efflux blockade in pump-expressing yeast – validation compound set, multiplex, phenotypic, pilot screen (AID 588506;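 active = efflux inhibition above 0.42, the validation set average plus 4 SD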;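 note: Nile Red retained in cells so higher fluorescence means more efflux inhibition; 0 = negative control wells and 1 = enniatin B 25 µM full block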); details: S. cerevisiae pump-expressing triplex, Nile Red efflux flow cytometry; at 10 µM; stronger effect = higher value; the pumps come from Candida albicans
[14] = biological target: ATP-binding cassette sub-family B member 6 (Homo sapiens) (UniProt Q9NP58); assay: blockers of ABCB6-driven porphyrin uptake – K562-ABCB6 cells, flow cytometry, validation set, pilot screen (AID 588550;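 active = inhibition above the screen-wide mean plus 3 SD, about 51%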;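 note: 0% = DMSO wells and 100% = benzethonium chloride 70 µM positive control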); details: K562-ABCB6 porphyrin accumulation, 1 h, at 10 µM, stronger effect = higher value
Chain of ATP-binding cassette sub-family B member 6 (Homo sapiens) (Q9NP58 whole entry, looked up): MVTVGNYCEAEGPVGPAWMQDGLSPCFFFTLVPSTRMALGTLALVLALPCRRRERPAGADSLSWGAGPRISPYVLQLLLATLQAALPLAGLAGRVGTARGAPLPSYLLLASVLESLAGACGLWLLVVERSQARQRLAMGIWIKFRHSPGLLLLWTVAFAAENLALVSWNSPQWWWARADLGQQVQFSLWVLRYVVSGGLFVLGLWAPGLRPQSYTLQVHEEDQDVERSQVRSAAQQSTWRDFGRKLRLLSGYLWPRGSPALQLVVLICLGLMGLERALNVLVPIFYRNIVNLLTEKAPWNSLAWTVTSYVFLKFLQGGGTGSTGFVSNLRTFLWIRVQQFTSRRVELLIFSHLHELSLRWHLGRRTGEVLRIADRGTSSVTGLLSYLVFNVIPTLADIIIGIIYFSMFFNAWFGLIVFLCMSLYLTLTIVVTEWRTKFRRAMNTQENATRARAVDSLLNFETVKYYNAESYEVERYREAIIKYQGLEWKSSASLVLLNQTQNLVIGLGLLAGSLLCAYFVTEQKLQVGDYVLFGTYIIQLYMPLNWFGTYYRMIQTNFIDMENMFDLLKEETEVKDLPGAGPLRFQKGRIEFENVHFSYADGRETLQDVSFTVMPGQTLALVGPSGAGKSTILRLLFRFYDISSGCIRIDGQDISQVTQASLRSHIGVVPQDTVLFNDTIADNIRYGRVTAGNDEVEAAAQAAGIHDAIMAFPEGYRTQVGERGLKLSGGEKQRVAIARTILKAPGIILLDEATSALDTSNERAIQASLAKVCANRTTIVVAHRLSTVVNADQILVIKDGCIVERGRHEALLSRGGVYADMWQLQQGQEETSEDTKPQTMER

[15] = AML differentiation inducers, ER-HoxA9 marrow cells – cell-based, GFP/MAC1 double positive, flow cytometry, validation set, primary screen (AID 588685;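 active = differentiation response of at least 50%, scaled between solvent and reference control, from cells with both markers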;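 note: compound exposure lasts four days before antibody staining and flow analysis; 0% = DMSO wells and 100% = 5 µM fulvestrant positive control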); details: stronger effect = higher value, normalized: vehicle 0, fulvestrant 100

Row | Compound | percent of DMSO control GFP [1] | GFP response vs DMSO [2] | percent response of DMSO control [3] | GFP response vs DMSO [4] | GFP response, % of DMSO [5] | double positive events [6] [%] | vesicle binding response [6] | inhibition [7] | superoxide response (% of plate) [8] | aptamer binding inhibition [9] | inhibition [10] | response [11] | binding (% of control) [12] | efflux inhibition (fraction of control) [13] | inhibition [14] | differentiation response [15]
1 | COc1cccc(C2CCCN2Cc2nc(CCC(C)C)no2)c1 (stereo not given) | 101% (inactive) | 116% (inactive) | 103% (inactive) | 109% (inactive) | 101% (inactive) | 54.6 | 135% (inactive) | -9.57% (inactive) | 102% (inactive) | 0% (inactive) | 5.57% (inactive) | 3.31% (inactive) | 104% (inactive) | 0.25 (inactive) | 8% (inactive) | 4.64% (inactive)
2 | O=C(COc1ccccc1)N1CCN(c2ccccc2)CC1 | 102% (inactive) | 104% (inactive) | 103% (inactive) | 100% (inactive) | 97.8% (inactive) | 53.2 | 176% (inactive) | -3.97% (inactive) | 94% (inactive) | 2% (inactive) | 5.07% (inactive) | -1.27% (inactive) | 97.8% (inactive) | 0.25 (inactive) | 6% (inactive) | 9.49% (inactive)
3 | O=C1C=CC(=O)C(C2=C3C(=O)N(CCc4ccccc4)CC(=O)N3CCC2)=C1 | 106% (inactive) | 103% (inactive) | 102% (inactive) | 94.3% (inactive) | 104% (inactive) | 42.5 | 92.7% (inactive) | -30.1% (inactive) | 115% (inactive) | 3% (inactive) | 12% (inactive) | -0.59% (inactive) | 101% (inactive) | -0.28 (inactive) | 8% (inactive) | -18% (inactive)
4 | O=C(O)c1cc(-c2ccc3c(c2)OCO3)nc2ccc(Br)cc12 | 100% (inactive) | 97.9% (inactive) | 82.2% (inactive) | 127% (inactive) | 88.9% (inactive) | 67 | 182% (inactive) | -7.7% (inactive) | 108% (inactive) | -3% (inactive) | 12% (inactive) | -4.89% (inactive) | 105% (inactive) | 0.18 (inactive) | 8% (inactive) | 41.8% (inactive)
5 | COc1ccc2[nH]c3c(c2c1)CCn1c-3nc2ccccc2c1=O | 101% (inactive) | 105% (inactive) | 104% (inactive) | 116% (inactive) | 101% (inactive) | 48.2 | 168% (inactive) | 2.56% (inactive) | 95.3% (inactive) | -2% (inactive) | 10.7% (inactive) | 11.4% (inactive) | 97.2% (inactive) | -0.12 (inactive) | 7% (inactive) | 0% (inactive)
6 | C[N+]12CCC(CC1)C(OC(=O)C(O)(c1ccccc1)c1ccccc1)C2 (stereo not given) | 96.8% (inactive) | 96.9% (inactive) | 99.8% (inactive) | 100% (inactive) | 95.8% (inactive) | 60.6 | 211% (inactive) | 2.56% (inactive) | 104% (inactive) | -2% (inactive) | -2.25% (inactive) | 2.36% (inactive) | 102% (inactive) | -0.35 (inactive) | 10% (inactive) | -21.2% (inactive)
7 | CC(C)(C)[C@]1(O)CCN2C[C@H]3c4ccccc4CCc4cccc(c43)[C@@H]2C1 | 106% (inactive) | 97.9% (inactive) | 112% (inactive) | 102% (inactive) | 107% (inactive) | 35.9 | 134% (inactive) | -20.8% (inactive) | 95.1% (inactive) | -4% (inactive) | -19.5% (inactive) | 1.63% (inactive) | 106% (inactive) | -0.2 (inactive) | 6% (inactive) | 20.8% (inactive)
8 | CCOc1ccc(C(=O)/C=C/c2cc(OC)c(OC)c(OC)c2)cc1 | 97.1% (inactive) | 105% (inactive) | 92% (inactive) | 105% (inactive) | 89.4% (inactive) | 54.7 | 209% (inactive) | -0.24% (inactive) | 91.6% (inactive) | -3% (inactive) | 4.7% (inactive) | 1.41% (inactive) | 104% (inactive) | 0.25 (inactive) | 4% (inactive) | 40.2% (inactive)
9 | COC(=O)c1ccc(COc2ccc3c(C)c(C)c(=O)oc3c2C)o1 | 101% (inactive) | 97.9% (inactive) | 96.9% (inactive) | 92.3% (inactive) | 91.6% (inactive) | 57.7 | 157% (inactive) | 14.7% (inactive) | 96.2% (inactive) | 3% (inactive) | 4.76% (inactive) | -2.54% (inactive) | 102% (inactive) | 0.06 (inactive) | 11% (inactive) | 9.49% (inactive)
10 | C[N+]12CCCCC1C(COC(=O)c1ccc3c(c1)OCO3)CCC2 (stereo not given) | 97.6% (inactive) | 96.9% (inactive) | 97.9% (inactive) | 85.3% (inactive) | 93.9% (inactive) | 62 | 116% (inactive) | 10.9% (inactive) | 99.1% (inactive) | 5% (inactive) | -3.8% (inactive) | 1.26% (inactive) | 96.7% (inactive) | 0.14 (inactive) | 12% (inactive) | -19.6% (inactive)
